AMA1-RON2 inh – qHTS for Inhibitors of AMA1-RON; Towards Development of Antimalarial Drug Lead: Primary Screen | Plasmodium falciparum AMA1 (3D7) - RON2 peptide interaction | AlphaScreen AMA1-biotinylated RON2 peptide binding | Potency, µM (doses to about 58.2 µM), for inactives: at the highest dose activity change, negative = inhibition, hits mostly inhibitors | hit rate 0.2% among 360,000 | AID 720542, 2013;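 further: potency means the concentration at half of the fitted maximal effect; 0% = vehicle wells and -100% = peptide control; nearly all actives have a fitted effect of over 45% in size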
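AMA1 (3D7) with his tag at 25 nM final met compounds first, then biotinylated RON2 peptide at 25 nM; detection used donor plus acceptor beads, 10 µg/mL apiece, read by AlphaScreen after 30 min at room temperature.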
Pf growth 96h – Primary qHTS for delayed death inhibitors of the malarial parasite plastid, 96 hour incubation. P. falciparum luciferase reporter growth, 96 h. Potency, µM (doses to about 28.7 µM), without a hit: at the highest dose activity change, negative = inhibition, hits mostly inhibitors. hit rate 6.9% among 320,000; further: potency means the concentration at half of the fitted maximal effect; on the % scale 0 is the no-effect control and ±100 the full control effect
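Infected RBCs, 2% Hct / 0.05% parasitemia final; luciferase-reporter P. falciparum; cpd 96 h, 37 C, 5% CO2; luciferase detection reagent; luminescence.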
Shiga inhibitor – A qHTS for Small Molecule Inhibitors of Shiga Toxin; Vero cells, Shiga toxin protein synthesis inhibition reporter; inhibition, % at 38.7 µM; hit rate 9.2% among 290,000; in the data active means inhibition mostly above about 28%, no sharp cut-off; inactive means mostly below about 43%; further: 0% is about no effect
Pf growth 48h – Primary qHTS for delayed death inhibitors of the malarial parasite plastid, 48 hour incubation. P. falciparum luciferase growth in erythrocytes, 48 h. hit rate 5.9% among 310,000. Potency, µM (titrated, usually from 28.7 µM), inactives show at the top dose activity change, negative = inhibition, actives largely listed as inhibitors; further: potency means the concentration at half of the fitted maximal effect; on the % scale 0 is the no-effect control and ±100 the full control effect
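Luminescence readout; reporter = integrated firefly luciferase in P. falciparum. RBC culture at 2% hematocrit, 0.1% parasitemia final, 37 C/5% CO2; decreased signal taken as growth inhibition.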
HCV inhibitor – qHTS Assay for Inhibitors of Hepatitis C Virus (HCV); Huh7.5.1 HCVcc-Cre infection, luciferase reporter, 44 h; Potency, µM (titrated, usually from 41.8 µM), without a hit: at the highest dose activity change, negative = inhibition, actives largely listed as inhibitors; hit rate 3.4% among 340,000; further: potency means the concentration at half of the fitted maximal effect; on the % scale 0 is the no-effect control and ±100 the full control effect
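Cells (1,000/well) were plated 4 h before compound, then infected with HCVcc-Cre virus (~0.5 moi). After 44 h further culture, infection was read as luciferase luminescence following a 15 min substrate incubation at room temperature.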
CHX counter – Cycloheximide Counterscreen for Small Molecule Inhibitors of Shiga Toxin; cell reporter, cycloheximide protein synthesis inhibition counterscreen; max response, %; hit rate 12% among 300,000; in the data active means max response mostly above about 13%, no sharp cut-off; inactive means mostly below about 14%; further: read at 38.3 µM for the half of the compounds with a filed dose; 0% is about no effect
Active calls of the source: *; ? = inconclusive; nt = not tested or not shown; [ ] = remark or other dose. This is a sample that favours compounds with a hit; in the whole collection about 21% have one here. Unless noted, the call rests on the fitted dose curve; in most records, active means well fitted curve in the direction sought with a large enough effect; inconclusive means small, poorly fitted or top-dose-only effect, or another doubt; inactive means no such curve, though single readings can be large; an effect the other way counts as inactive or inconclusive.

SMILES	AMA1-RON2 inh	Pf growth 96h	Shiga inhibitor	Pf growth 48h	HCV inhibitor	CHX counter
Cc1cc(C(=O)NC2CCCCCCC2)ccc1[N+](=O)[O-]	-3%	nt	nt	nt	14%	nt
CCCNc1nc(Nc2ccc(C)c(Cl)c2)c2cnn(C)c2n1	-11%	0%	-7	?	?	-2
CCCCN1C(=O)C(CC(=O)NCc2ccco2)CC(C(=O)N(CC)CC)=C1C (configuration not stated)	-6%	nt	nt	nt	nt	nt
S=C(Nc1ccc(-c2nc3ccccc3[nH]2)cc1)Nc1cccnc1	31%	-55%	66*	?	?	61*
Cc1cc(-c2nnc(CCC(=O)NC(C)(C)C34CC5CC(CC(C5)C3)C4)o2)no1	7%	nt	nt	nt	20%	nt
O=S(=O)(c1ccccc1)[C@@]1(c2ccc(Br)cc2)C[C@@H]2ON=C(c3cccc(Br)c3)[C@@H]2C1	-1%	?	nt	9.3µM*	12%	nt
O=C(CCN1C(=O)/C(=C\C=C\c2ccccc2)SC1=S)Nc1ccccc1C(=O)O	-16%	9.3µM*	-24	6%	-7%	-3
COc1ccc2nc3ccccc3nc2c1N	?	39%	159*	149%	-19%	49*
Cc1ccc(OC(=O)c2cccc([N+](=O)[O-])c2)c(-n2nc3ccccc3n2)c1	-14%	164%	12	205%	30%	27*
COc1ccc(CNC(=O)COC(=O)CO/N=C(\C)c2ccc3c(c2)OCO3)cc1	-1%	54%	nt	-3%	16%	nt
COc1cc(Sc2ccc(C)cc2)c(OC)cc1N	?	-32%	-16	?	-24%	-2
O=C(NCc1cccs1)c1ccc(-c2ccc(F)c(F)c2)c2ccoc12	13%	nt	nt	nt	nt	nt
CCCS(=O)(=O)NC(=O)C1(C)CCN(C(=O)COc2ccc(Cl)cc2Cl)C1 (configuration not stated)	-2%	nt	nt	nt	nt	nt
Cc1ccnc(NC(=O)c2ccc(Cl)c(NC(=O)c3ccccc3C)c2)c1	-1%	?	22	50%	?	16*
Cn1nc(C(=O)N2CCN(C(c3ccccc3)c3ccccc3)CC2)c2ccccc2c1=O	0%	12µM*	-4	4.7µM*	?	-2
COc1cc(/C=C/C(=O)c2ccc(NS(=O)(=O)c3ccc(C)cc3)cc2)ccc1OC(F)F	4%[2.32 µM]	?	19	15µM*	35µM*	4
O=C(NCCc1ccc(Cl)cc1)C1CCCO1 (configuration not stated)	-4%	?	3	33%	13%	8
CC(=O)N1CCc2c(sc(NC(=O)C3CCN(S(=O)(=O)c4cccs4)CC3)c2C(N)=O)C1	-8%	?	nt	12µM*	8%	nt
COc1ccc(-c2cc(-c3ccc(Cl)cc3)c(C#N)c(SCC(=O)O)n2)cc1	135%	?	13	0%	2%	-4
CCOc1cccc(C(=O)Nc2cccc(C(C)=O)c2)c1	12%	3.3µM*	68*	120%	-30%	40*
COc1ccccc1/C=C/C=N/N1CCN(Cc2ccc(Cl)cc2)CC1	?	?	21	?	?	-6
CCOC(=O)c1ccc(-c2ccc3c(c2)CCC3)nc1C	15%	297%	93*	-7%[0.00184 µM]	-19%	29*
CN(Cc1ccccc1)C1=CC(=[N+]2CCCCC2)CC(C)(C)C1	0%	0.33µM*	-4	0.37µM*	2.8µM*	8
COc1cccc(/C=N/NC(=O)c2ccoc2C)c1O	107%	?	86*	?	10µM*	38*
CC1CCN(S(=O)(=O)c2ccc3c(c2)c(=O)c(C(=O)NCc2cccs2)cn3C)CC1	17%	-15%	-17	11%	-17%	-4
SMILES	AMA1-RON2 inh	Pf growth 96h	Shiga inhibitor	Pf growth 48h	HCV inhibitor	CHX counter
Cn1c2ccccc2c(=O)c2c(=O)n(-c3ccc(F)cc3)c(C3CCCCC3)nc21	5%	nt	nt	nt	0%	nt
Cc1ccc(NC(=O)CSCC(=O)Nc2ccccc2N2CCCC2)cc1	5%	4%	nt	29%	-9%	nt
O=C(NCC(=O)N1CCN(C(c2ccccc2)c2ccccc2)CC1)c1ccccc1Br	0%	nt	nt	nt	nt	nt
CCCCCNC(=O)C(c1ccnc2ccccc12)n1c(=O)c(-c2cc3ccccc3[nH]2)nc2ccccc21 (configuration not stated)	30%	nt	nt	nt	nt	nt
O=C(NC1CC1)c1ccc2c(c1)S(=O)(=O)c1cc(Cl)ccc1C2=O	nt	43%	nt	-2%	-4%	nt
C/C(=N\Nc1nc(-c2ccccn2)nc2ccccc12)c1ccc(F)cc1	73%	-33%	2	?	4.5µM*	-2
O=C(/C=C/c1cccs1)Nc1nccs1	-1%	354%	111*	339%	-5%	41*
Cc1oc(-c2ccccc2F)nc1CS(=O)(=O)CC(=O)NCCCN1CCN(C)CC1	-6%	10µM*	11	-3%	1%	-5
CC(C)(C)c1nnc(NC(=O)NS(=O)(=O)c2ccccc2)s1	-13%	52%	29	35%	-2%	23*
CN(CC(=O)Nc1cccc(F)c1)C(=O)/C=C/c1cn(Cc2ccccc2)nc1-c1cccnc1	1%	10µM*	nt	?	?	nt
COC(OC)c1ccnc(-c2ccc(OC(=O)c3cccs3)cc2)n1	-4%	127%	61*	46%	10%	26*
Cc1ccc(C)c(Cn2nnc3c(=O)[nH]c(C4CCN(S(=O)(=O)c5ccc(S(=O)(=O)NC6CC6)cc5)CC4)nc32)c1	-19%	-1%	29	2.6µM*	?	-1
C/C=C/COC(=O)C1=C(C)NC(=O)NC1c1ccc2c(c1)OCO2 (configuration not stated)	-1%	?	nt	18%	-22%	-2
Cc1ccc(-n2c(C)cc(/C=N/NC(=O)c3ccncc3)c2C)cc1C	14%	-2%	41	10µM*	-25%	5
O=C(c1ccc2ccccc2c1)N1CCCC1	-8%	-31%	21	-15%	26%	5
Cc1cc(NC(=O)CSc2nnc(C(F)(F)F)n2C)no1	1%[11.6 µM]	nt	nt	nt	19%	nt
Cc1ccccc1-c1cnc2c(c1)C(=O)N([C@H](C)CO)C[C@@H](C)[C@H](CN(C)C(=O)c1ccncc1)O2	3%	nt	nt	nt	nt	nt
O=C(Nc1ccc(-c2cn3c(n2)SCC3)cc1)c1ccc2ccccc2n1	26%	?	48*	3%	?	50*
Cc1cc(C)cc(N(CC(=O)NCc2ccco2)S(=O)(=O)c2ccccc2)c1	-8%	35%	48*	?	8%	9
COc1cccc(-c2nn(C)c3sc(C(=O)NCc4ccc(C)o4)cc23)c1	-7%	?	28	?	2.8µM*	23*
CCN(CC(=O)Nc1cccc(S(=O)(=O)N2CCCC2)c1)CC(=O)Nc1ccccc1OC	35%	9.3µM*	13	?	?	-4
O=C(COc1ccc(Cl)cc1)Nc1cc(S(=O)(=O)N2CCCCC2)ccc1N1CCCCC1	-11%	2.3µM*	1	12µM*	?	0
CCC(C)(C)n1nnnc1C(c1cc2ccc(OC)cc2[nH]c1=O)N1CCc2ccccc21 (configuration not stated)	-23%	32%	-8	5.2µM*	10%	19

Source: PubChem BioAssay (National Center for Advancing Translational Sciences (NCATS))
